Laboratory results taken from paper PMC5540273 (PLoS ONE, 2017).
pKd: −log10 of the molar value.

test system: EPHB6
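Note: kd values determined as follow-up on hits from a single-replicate KINOMEscan panel screen.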

| SMILES | pKd |
| --- | --- |
| Nc1ncnc2occ(-c3ccc4c(c3)CCN4C(=O)Cc3cc(F)ccc3F)c12 [GSK2645446] | 6.30 |
| COC(=O)C(NC(=O)NC1CCN(c2ccnc(Nc3ccc(F)cc3)n2)C1)c1ccccc1 (centres unmarked) [GSK1379712] | 7.24 |
| COc1ccc(Nc2nccc(N3CCC(NC(=O)C(C)c4ccc(Cl)cc4)CC3)n2)cc1 (centres unmarked) [GSK1379812] | < 5.00 |
| FC(F)(F)c1ccccc1-c1cc(-c2c[nH]nc2-c2ccccn2)ccn1 [GW679396] | 5.07 |

test system: ERBB2

| SMILES | pKd |
| --- | --- |
| CS(=O)(=O)CCNCc1nc(-c2ccc3ncnc(Nc4ccc(OCc5ccccc5)c(Cl)c4)c3c2)cs1.Cl [GW582764] | 8.40 |
| CS(=O)(=O)CCNCc1nc(-c2ccc3ncnc(Nc4ccc5c(cnn5Cc5ccccc5)c4)c3c2)cs1.Cl.Cl [GW569716] | 8.96 |
| Cn1cncc1-c1cc2c(Nc3ccc(OCc4ccccc4)cc3)ncnc2cn1 [GW281179] | 7.77 |
| COc1cc2ncnc(Nc3cccc(Br)c3)c2cc1OC.Cl [GI230329] | 7.07 |

test system: T1, ERK8
T1 construct: gene MAPK15

| SMILES | pKd |
| --- | --- |
| O=C(Nc1n[nH]c2nc(-c3cccs3)c(Br)cc12)C1CC1 [SB-735297] | 6.89 |
| O=C(Nc1n[nH]c2cc(-c3ccsc3)ccc12)C1CC1 [SB-732932] | 7.32 |
| Cc1cccc2c(-c3ccncn3)c(-c3ccc(F)cc3)nn12 [GW515532] | < 5.00 |
